According to PubChem BioAssay (NCI):
This is part of a sample that, as a whole, favours compounds with a hit. Of some 83,000 tested, about 20% had one in any assay.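 Percent growth is the endpoint: 0 to 100 indicates growth inhibition (40 means 60% inhibition), 0 means no net growth, and negative values indicate cell death.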 The source made the active and inactive calls. The calls were made as follows: active = growth percent below 10; inactive = the rest.

Tests used:
Assay in all cases: NCI-60 one-dose screen, 48 h (100 = growth as untreated, 0 = no growth, -100 = all killed)
Conditions in all cases: 10 µM unless noted
NCI-H23 lung = system: NCI-H23 lung
NCI-H226 lung = system: NCI-H226 lung
NCI-H322M lung = system: NCI-H322M lung
HOP-62 NSCLC = system: HOP-62 NSCLC
NCI-H460 lung = system: NCI-H460 lung
HOP-92 NSCLC = system: HOP-92 NSCLC
NCI-H522 lung = system: NCI-H522 lung
A549/ATCC NSCLC = system: A549/ATCC NSCLC
786-0 renal = system: 786-0 renal
COLO 205 colon = system: COLO 205 colon
DU-145 prostate = system: DU-145 prostate
K-562 leukemia = system: K-562 leukemia
MALME-3M melanoma = system: MALME-3M melanoma
MDA-MB-231 breast = system: MDA-MB-231 breast
RXF 393 renal = system: RXF 393 renal
SF-268 CNS = system: SF-268 CNS
SF-295 CNS = system: SF-295 CNS
UACC-257 melanoma = system: UACC-257 melanoma
M14 melanoma = system: M14 melanoma

Measured: growth

CCCCCCCCCCCCCCCCCCSC1=CC(=O)C(OC)=C(OC)C1=O
inactive: NCI-H23 lung 89.8% | NCI-H226 lung 96.7% | NCI-H322M lung 114% | HOP-62 NSCLC 108% | NCI-H460 lung 105% | HOP-92 NSCLC 56.5% | NCI-H522 lung 94.5% | A549/ATCC NSCLC 103% | 786-0 renal 120% | COLO 205 colon 111% | DU-145 prostate 113% | K-562 leukemia 82.2% | MALME-3M melanoma 112% | MDA-MB-231 breast 93.5% | RXF 393 renal 97.7% | SF-268 CNS 110% | SF-295 CNS 97.9% | UACC-257 melanoma 90.8% | M14 melanoma 74.6%

COc1cc(OC)c(/C=C/C(=O)c2c(OC)cc(OC)cc2OC)c(OC)c1
inactive: NCI-H226 lung 36.1% | NCI-H322M lung 21.4% | HOP-62 NSCLC 27% | HOP-92 NSCLC 130% | A549/ATCC NSCLC 25.1% | 786-0 renal 29% | DU-145 prostate 25.1% | MALME-3M melanoma 60.6% | MDA-MB-231 breast 39.1% | SF-268 CNS 22.1% | UACC-257 melanoma 52.2%
active: NCI-H23 lung 6.77% | NCI-H460 lung 5.86% | NCI-H522 lung 2.82% | COLO 205 colon -6.76% | K-562 leukemia 8.98% | RXF 393 renal -14.7% | SF-295 CNS 6.33% | M14 melanoma -33.5%

C/C(=C(/c1ccc(O)cc1)c1ccc(OCCN2CCCC2)cc1)c1ccccc1
active: COLO 205 colon -56.4% | K-562 leukemia 2.35% | MALME-3M melanoma 8.05% | UACC-257 melanoma -29.5% | M14 melanoma -53.7%
inactive: NCI-H23 lung 68.1% | NCI-H226 lung 82.9% | NCI-H322M lung 75.8% | HOP-62 NSCLC 70.3% | NCI-H460 lung 24.7% | HOP-92 NSCLC 30% | NCI-H522 lung 49.8% | A549/ATCC NSCLC 48.7% | 786-0 renal 57.1% | DU-145 prostate 78.8% | MDA-MB-231 breast 49.6% | RXF 393 renal 42.4% | SF-268 CNS 63.8% | SF-295 CNS 44.3%

COc1cc(C(=O)/C=C/c2c(C)n([O-])c3ccc(C)cc3[n+]2=O)cc(OC)c1OC
inactive: NCI-H23 lung 42.2% | NCI-H226 lung 72.7% | NCI-H322M lung 97.9% | HOP-62 NSCLC 102% | NCI-H460 lung 88.4% | HOP-92 NSCLC 64.5% | A549/ATCC NSCLC 85.8% | 786-0 renal 74% | DU-145 prostate 49.3% | MALME-3M melanoma 83.8% | MDA-MB-231 breast 85% | SF-268 CNS 59% | SF-295 CNS 110% | UACC-257 melanoma 47.7% | M14 melanoma 60.1%
active: NCI-H522 lung -81.8% | COLO 205 colon -36.6% | K-562 leukemia 0.289% | RXF 393 renal -32.4%

CC(C)(C)c1nn(-c2ccccc2)c2c1CC1(CN2Cc2ccc3c(c2)OCO3)C(=O)c2ccccc2C1=O
inactive: NCI-H23 lung 106% | NCI-H226 lung 110% | NCI-H322M lung 107% | HOP-62 NSCLC 97.3% | NCI-H460 lung 112% | HOP-92 NSCLC 97.2% | NCI-H522 lung 141% | A549/ATCC NSCLC 79.4% | 786-0 renal 98.4% | COLO 205 colon 108% | DU-145 prostate 112% | K-562 leukemia 89.8% | MALME-3M melanoma 148% | MDA-MB-231 breast 94.6% | RXF 393 renal 93% | SF-268 CNS 111% | SF-295 CNS 106% | UACC-257 melanoma 104% | M14 melanoma 120%

CCOC(=O)C12CCCC1=CC(=O)CC2 (stereo not drawn)
inactive: NCI-H23 lung 107% | NCI-H226 lung 107% | NCI-H322M lung 104% | HOP-62 NSCLC 101% | NCI-H460 lung 107% | HOP-92 NSCLC 107% | NCI-H522 lung 105% | A549/ATCC NSCLC 91.6% | 786-0 renal 104% | COLO 205 colon 108% | DU-145 prostate 116% | K-562 leukemia 89% | MALME-3M melanoma 108% | MDA-MB-231 breast 111% | RXF 393 renal 113% | SF-268 CNS 103% | SF-295 CNS 115% | UACC-257 melanoma 94.4% | M14 melanoma 112%

CCN(CC)CCC(=O)Nc1ccc(Cn2nnc3c2C(=O)c2nnn(Cc4ccc(NC(=O)CCN(CC)CC)cc4)c2C3=O)cc1
active: NCI-H23 lung -24.6% | NCI-H226 lung -49.5% | NCI-H322M lung -75.3% | HOP-62 NSCLC -34.5% | NCI-H460 lung -29.7% | HOP-92 NSCLC -44.3% | NCI-H522 lung -73.5% | A549/ATCC NSCLC -58.1% | COLO 205 colon -86.7% | DU-145 prostate -92.6% | K-562 leukemia 2.02% | MALME-3M melanoma -79.5% | MDA-MB-231 breast -5.66% | SF-268 CNS -38.1% | SF-295 CNS -57.2% | UACC-257 melanoma -56.1% | M14 melanoma -16.3%
inactive: 786-0 renal 88.7% | RXF 393 renal 19.9%

C=C1CCC2C3(C)COC(c4ccccc4Br)OC3CCC2(C)C1C/C=C1/C(=O)OCC1OC(C)=O (stereo not drawn)
inactive: NCI-H322M lung 21.7% | HOP-62 NSCLC 11.5% | A549/ATCC NSCLC 22.7% | DU-145 prostate 21.4% | SF-295 CNS 27.6%
active: NCI-H23 lung -47.7% | NCI-H226 lung -58.3% | NCI-H460 lung 1.8% | HOP-92 NSCLC 1.59% | NCI-H522 lung -52.7% | 786-0 renal -72.8% | COLO 205 colon -76.7% | K-562 leukemia -43% | MALME-3M melanoma -44.6% | MDA-MB-231 breast -37.1% | RXF 393 renal -57.2% | SF-268 CNS -13.4% | UACC-257 melanoma -41.6% | M14 melanoma -36.7%

Nc1nc2c(c3ncccc13)C(c1cccc(Br)c1)Cc1ncccc1-2 (stereo not drawn)
active: NCI-H522 lung -12.4% | A549/ATCC NSCLC 9.92% | COLO 205 colon -36.1% | RXF 393 renal -7.52% | SF-295 CNS 7.75%
inactive: NCI-H23 lung 39.5% | NCI-H226 lung 72% | NCI-H322M lung 41.6% | HOP-62 NSCLC 20.3% | NCI-H460 lung 10.6% | HOP-92 NSCLC 67.2% | 786-0 renal 21.3% | DU-145 prostate 19.8% | K-562 leukemia 10.3% | MALME-3M melanoma 58.4% | MDA-MB-231 breast 20.4% | SF-268 CNS 56.4% | UACC-257 melanoma 37.9% | M14 melanoma 11.2%

CCCC(=O)Oc1ccc(/C(=C(/CC)Cc2ccccc2)c2ccc(OCCN3CCCC3)cc2)cc1
active: COLO 205 colon -6.63% | K-562 leukemia 2.42%
inactive: NCI-H23 lung 81.7% | NCI-H226 lung 96% | NCI-H322M lung 79.2% | HOP-62 NSCLC 82.8% | NCI-H460 lung 20.8% | HOP-92 NSCLC 79.1% | NCI-H522 lung 78.4% | A549/ATCC NSCLC 67.8% | 786-0 renal 76.6% | DU-145 prostate 87% | MALME-3M melanoma 91.4% | MDA-MB-231 breast 78.2% | RXF 393 renal 68.2% | SF-268 CNS 67.4% | SF-295 CNS 100% | UACC-257 melanoma 87.6% | M14 melanoma 63.9%

CCN(CC)CCC(=O)c1ccc(OC)c2ccccc12
inactive: NCI-H23 lung 90.8% | NCI-H226 lung 115% | NCI-H322M lung 90.9% | HOP-62 NSCLC 83.4% | NCI-H460 lung 99.8% | HOP-92 NSCLC 102% | NCI-H522 lung 12.6% | A549/ATCC NSCLC 100% | 786-0 renal 98.7% | COLO 205 colon 109% | DU-145 prostate 116% | K-562 leukemia 43.9% | MALME-3M melanoma 104% | MDA-MB-231 breast 110% | RXF 393 renal 81.8% | SF-268 CNS 110% | SF-295 CNS 99.6% | UACC-257 melanoma 89.4% | M14 melanoma 90.1%

O=C(O)c1ccccc1Nc1cccc(S(F)(F)(F)(F)F)c1
inactive: NCI-H23 lung 96.8% | NCI-H226 lung 88.9% | NCI-H322M lung 101% | HOP-62 NSCLC 88.4% | NCI-H460 lung 102% | HOP-92 NSCLC 96.1% | NCI-H522 lung 61.9% | A549/ATCC NSCLC 84.2% | 786-0 renal 110% | COLO 205 colon 104% | DU-145 prostate 107% | K-562 leukemia 107% | MALME-3M melanoma 101% | MDA-MB-231 breast 110% | RXF 393 renal 116% | SF-268 CNS 94.2% | SF-295 CNS 99.4% | UACC-257 melanoma 102% | M14 melanoma 102%
